Measured values published in PubChem BioAssay AID1345085 (National Center for Advancing Translational Sciences (NCATS), 2018).
Records with an inconclusive call do not appear. The source made the active and inactive calls. Calls follow the shape of the dose curve; as a rule, active = well fitted cell-killing curve with a large enough effect; inconclusive = small, poorly fitted or top-dose-only effect, or effect the other way; inactive = no such curve, though single readings can be large or run the other way.

Test system: Hek293T
Experiment: Confirmatory qHTS for gynecologic anti-cancer compounds from libraries of approved drugs and bioactive compounds; also: nearly all actives have a fitted effect of over 55% in size
Conditions: gynecologic cancer cell panel viability, ATPlite luminescence, 48 h; series mostly up to 57.6 µM
In short: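 ATP-based luminescent viability (ATPlite) after 48 h drug treatment at 37 °C, 5% CO2, across 57.5 uM–0.977 nM in 1:3 steps. Cells seeded at 1,000 per well 16 h beforehand; IC50 values computed, HEK 293T as selectivity control.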
Potency is read from the fitted curve at half-maximal effect.

Compound	Potency
Cc1nc(Nc2n[nH]c3c2CN(C(=O)NC(CN(C)C)c2ccccc2)C3(C)C)c2sccc2n1 (stereo unspecified)	9.68 µM (active)
CN(C)C1CCN(C(=O)c2ccc(NC(=O)Nc3nc(N4CCOCC4)nc(N4CCOCC4)n3)cc2)CC1	0.485 µM (active)
Nc1ccc(-c2ccc3ncc4ccc(=O)n(-c5cccc(C(F)(F)F)c5)c4c3c2)cn1	0.0544 µM (active)
O=C(O)c1ccc(Nc2ncc3c(n2)-c2ccc(Cl)cc2C(c2c(F)cccc2F)=NC3)cc1	inactive
Nc1ccccc1NC(=O)c1ccc(CNC(=O)OCc2cccnc2)cc1	inactive
O=C(/C=C/c1cccc(S(=O)(=O)Nc2ccccc2)c1)NO	1.88 µM (active)
CN(C)CC/C=C1\c2ccccc2COc2ccccc21	inactive
Cc1ccc(C(=O)Nc2ccc(CN3CCN(C)CC3)c(C(F)(F)F)c2)cc1C#Cc1cnc2cccnn12	17.2 µM (active)
Cc1[nH]c2ccccc2c1CCNCc1ccc(/C=C/C(=O)NO)cc1	0.193 µM (active)
CN(C)C(CCOc1cccc2ccccc12)c1ccccc1 (stereo unspecified)	inactive
CC(C)n1nc(-c2cc3cc(O)ccc3[nH]2)c2c(N)ncnc21	6.85 µM (active)
COc1cc(Nc2ncc3c(n2)-c2ccc(Cl)cc2C(c2c(F)cccc2OC)=NC3)ccc1C(=O)O	inactive
COCCOc1nc(-c2ccc(Cl)c(Cl)c2)n(-c2ccc(NC(=O)CCl)cc2)n1	12.2 µM (active)
Cn1cc(-c2[nH]c3cc(NC(=O)[C@H](N)C4CCCCC4)cc4c3c2C=NNC4=O)cn1	0.432 µM (active)
CCCC(Nc1nc(-c2ccc(NC(=O)NCC)c(OC)c2)ncc1C)c1cccnc1 (stereo unspecified)	inactive
CC(C)Nc1cc(-c2c[nH]c(C(=O)N[C@H](CO)c3cccc(Cl)c3)c2)c(Cl)cn1	inactive
CC1=C(CO)C(=O)O[C@@H]([C@@H](C)[C@H]2CC[C@H]3[C@@H]4C[C@H]5O[C@]56[C@@H](O)C=CC(=O)[C@]6(C)[C@H]4CC[C@]23C)C1	2.37 µM (active)
CC[C@H](CC#N)OC(=O)N[C@@H](C)c1cccc(NC(=O)Nc2ccc(-c3cnco3)c(OC)c2)c1	0.0769 µM (active)

Compound	Potency
CC(C)C[C@H](NC(=O)[C@H](CCc1ccccc1)NC(=O)CN1CCOCC1)C(=O)N[C@@H](Cc1ccccc1)C(=O)N[C@@H](CC(C)C)C(=O)[C@@]1(C)CO1	3.43 µM (active)
CCCCc1nc2cc(/C=C/C(=O)NO)ccc2n1CCN(CC)CC	1.72 µM (active)
CCS(=O)(=O)N1CCN(c2ccc(Nc3ncc(C(N)=O)c(NC4CC4)n3)cc2)CC1	17.2 µM (active)
CO[C@@]12[C@H](COC(N)=O)C3=C(C(=O)C(C)=C(N)C3=O)N1C[C@@H]1N[C@@H]12	inactive
CN1CCCC(n2nc(Cc3ccc(Cl)cc3)c3ccccc3c2=O)CC1 (stereo unspecified)	17.2 µM (active)
Cn1c(=O)c(-c2c(Cl)cccc2Cl)cc2cnc(Nc3cccc(C(=O)O)c3)nc21	inactive
CC(C)C[C@H](NC(=O)[C@@H](NC(=O)c1cccc(-c2ccccc2)n1)[C@@H](C)O)B(O)O	0.193 µM (active)
CC[C@@]1(O)C(=O)OCc2c1cc1n(c2=O)Cc2c-1nc1ccccc1c2/C=N/OC(C)(C)C	0.172 µM (active)
O=C1c2c(O)ccc(O)c2C(=O)c2c(NCCNCCO)ccc(NCCNCCO)c21	0.863 µM (active)
CCN[C@H]1C[C@H](C)S(=O)(=O)c2sc(S(N)(=O)=O)cc21	inactive
CC(C)Oc1ccc(C(=O)NC(CNC(=O)CN(C)C)Cc2ccc(-c3cn4cccc(C(C)O)c4n3)cc2)cc1Cl (stereo unspecified)	inactive
CCN(CC)CCOc1ccc(/C(=C(\Cl)c2ccccc2)c2ccccc2)cc1	126 µM (active)
O=c1[nH]c(=O)n([C@H]2C[C@H](O)[C@@H](CO)O2)cc1F	1.37 µM (active)
NC(=O)c1ccc2nc(-c3ccc(Oc4ccc(Cl)cc4)cc3)[nH]c2c1	0.0217 µM (active)
NCCOc1cc(C(=O)Nc2cc(OCCN)c3ccccc3n2)nc(C(=O)Nc2cc(OCCN)c3ccccc3n2)c1	inactive
Cc1nc(N)nc(N)c1-c1ccc(Cl)c(Cl)c1	1.22 µM (active)
CC(C)c1nn(-c2c(Cl)cccc2Cl)c2nc(Cc3ccc(OCCO)cc3)[nH]c(=O)c12	0.0306 µM (active)
COc1cc(Nc2ncc(F)c(Nc3ccc4c(n3)N(COP(=O)(O)O)C(=O)C(C)(C)O4)n2)cc(OC)c1OC	inactive
